# Bioassay records (PubChem)
# MEX-5 binding = C. elegans MEX-5 TCR-2 RNA binding activity. MEX-5/FITC-TCR2 RNA binding, fluorescence polarization; active compounds read low. activity score (negative = inhibition of binding), % at 10 µM. 300,000 tested, 0.38% active. AID 1832;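 active = inhibition past about -25% in most replicates, and total fluorescence under double the plate's negative control median, limit read from the data; inconclusive = replicates evenly split on the limit, or fluorescence at least double controls; inactive = too little inhibition in most replicates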;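 also: 0% = DMSO and -100% = 5 µM competing unlabeled TCR2 RNA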
# MCL1 BIM primary = disrupts human MCL1 binding to BIM-BH3 peptide; 320,000 tested, 0.68% active; Q07820; inhibition, % at 10.9 µM; GST-MCL1 / FITC-Bim-BH3 fluorescence polarization;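 active = inhibition above the mean inhibition of all tested compounds plus 3 SD, set per campaign, cut at about 40% in these data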;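 also: 0% = DMSO wells and 100% = unlabeled Bim-BH3 peptide control; higher means more loss of mP so more displacement of Bim peptide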
# GLD-1 RNA inh = GLD-1-TGE RNA interaction inhibition (C. elegans). purified GLD-1 + fluorescein TGE RNA, fluorescence polarization. 320,000 tested, 0.44% active. AID 2280. inhibition, % at 5.96 µM. Q17339;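 active = percent inhibition above a per-plate cutoff, the plate mean of test compounds plus 3 SD, cut at about 30% in these data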;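 also: 0% = DMSO wells with GLD-1 and probe and 100% = wells lacking GLD-1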
# EBV gp42 block = inhibitors of Epstein-Barr virus glycoprotein 42; Q1HVG2; AID 1085; inhibition, % (tested at 21.74 µM); 220,000 tested, 0.42% active; Fluorescence polarization binding assay, mP read-out; in the data active = inhibition above about 50%
# Target sequence (Q1HVG2 whole entry, looked up): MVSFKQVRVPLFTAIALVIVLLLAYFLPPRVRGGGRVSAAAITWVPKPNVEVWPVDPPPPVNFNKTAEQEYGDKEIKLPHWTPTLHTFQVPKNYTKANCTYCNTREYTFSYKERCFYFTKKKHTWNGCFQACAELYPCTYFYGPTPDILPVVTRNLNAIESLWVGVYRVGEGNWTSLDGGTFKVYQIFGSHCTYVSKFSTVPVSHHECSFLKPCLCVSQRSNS
# E coli Lon inh = E. coli protease La inhibition; AID 602123; purified E. coli Lon protease, fluorescence polarization; 360,000 tested, 0.42% active; inhibition, % at 7.94 µM; in the data active = inhibition above about 13%, passing the limit was not always enough;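 also: 0% = enzyme with probe and DMSO and 100% = no enzyme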
# BCLXL inh = Bcl-xL (human) inhibition. 320,000 tested, 0.7% active. GST-Bcl-xL / FITC-Bim BH3 peptide fluorescence polarization. inhibition, % at 10.9 µM. Q07817;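 active = inhibition above the mean of all tested compounds plus 3 SD, cutoff set per campaign, cut at about 30% in these data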;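 also: 0% = DMSO wells and 100% = unlabeled Bim-BH3 peptide competitor; inhibitors lower millipolarization by displacing the labeled peptide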
# Target sequence (Q07817 whole entry, looked up): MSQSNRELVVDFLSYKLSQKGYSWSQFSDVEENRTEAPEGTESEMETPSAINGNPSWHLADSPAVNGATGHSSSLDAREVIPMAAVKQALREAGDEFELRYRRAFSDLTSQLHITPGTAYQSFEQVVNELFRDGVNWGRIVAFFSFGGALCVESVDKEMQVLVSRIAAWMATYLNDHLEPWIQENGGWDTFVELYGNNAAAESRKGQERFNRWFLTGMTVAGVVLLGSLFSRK
# eLon confirm = E. coli Lon inhibition confirmation. purified E. coli Lon, fluorescence polarization. inhibition, % at 7.94 µM. 1,400 tested, 31% active. AID 602230. shares compounds with E coli Lon inh; in the data active = inhibition above about 16%;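 also: 0% = enzyme with probe and DMSO and 100% = no enzyme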
# * hit, by the source's call; ? = inconclusive; / = no result shown; + = active, no number; ! = repeats disagree. Most compounds without a hit are left out; they make up all but 1.5% or so of the library.
SMILES,MEX-5 binding,MCL1 BIM primary,GLD-1 RNA inh,EBV gp42 block,E coli Lon inh,BCLXL inh,eLon confirm
Cc1cccc(C(=O)NN2S(=O)(=O)c3ccccc3S2(=O)=O)c1,2,-2,-4,-9,17*,12,0
C[C@H](O)[C@@H]1CN2CCc3c([nH]c4ccccc34)[C@@H]2C[C@@H]1N(C)C(=S)NCCc1ccccc1,/,/,/,/,197*,/,121*
CCCn1c(=NC(=O)c2ccncc2)c(C#N)cc2c(=O)n3cccc(C)c3nc21,/,/,/,/,0,/,/
CC1CCCN(C(=O)CSc2nc3ncccc3[nH]2)C1 (centres undefined),-1,-2,2,-8,17*,5,-1
O=C(Nc1cccnc1)C1Cc2c(-c3ccccc3Oc3ccccc3)ccnc2O1 (centres undefined),/,/,/,/,-12,/,/
O=C(C=C1SCCS1)/C=C/c1ccco1,-4,37,3,11,-8,14,/
COc1ccc(S(=O)(=O)N2CCN(Cc3ccc4c(c3)OCO4)CC2)cc1,0,1,0,/,43*,3,2
CCCC(c1nnnn1CCOC)N1CCN(C(=O)c2ccco2)CC1 (centres undefined),1,15,-4,-15,29*,12,-7
CN=C(c1ccc(C)cc1)n1c(=S)nc(-c2ccc(C)cc2)n(C)c1=S,-4,9,9,-11,-1,8,/
CCC(C(=O)c1ccc2ncccc2c1)c1ccccc1 (centres undefined),0,-5,-4,-13,-2,2,/
COc1cc(NC(=O)CSCC(=O)Nc2cc(OC)cc(OC)c2)cc(OC)c1,-2,-3,-2,-22,/,-3,/
Cc1cccc(-c2cccc(NC(=O)C3CCCN(C(=O)c4csc(C)n4)C3)c2)c1 (centres undefined),-1,-2,2,/,79*,2,6
CCC(=O)Nc1nnc(C(C)(C)C)s1,0,5,-2,-9,18*,7,-10
CC(C)(C)c1ccc(CS(=O)CC(O)CO)cc1 (centres undefined),1,9,2,-23,-8,5,/
COC(=O)c1cc2ccccn2c2c(C(=O)OC)c(C(=O)OC)cc1-2,0,21,7,-10,0,21,/
COc1cccc(CN(C)C(=O)c2cc(-c3ccc(OC)c(OC)c3)nc3ccccc23)c1,-3,/,/,/,20*,/,-2
COc1ccc(NC(=O)N(C)C[C@@H]2Oc3ncc(Br)cc3C(=O)N([C@@H](C)CO)C[C@@H]2C)cc1,/,/,/,/,1,/,/
NC(=O)c1cc(-c2ccccc2)sc1NC(=O)CN1CCCCC1,-1,4,6,-5,6,-2,/
CC(=O)O[C@@H]1[C@H](OC(=O)CC(C)C)c2c(ccc3ccc(=O)oc23)OC1(C)C,0,-2,3,-11,113*,0,-6
COc1ccc(C(=O)Nc2nccs2)cc1,-1,3,0,/,-5,1,/
COC(=O)C1(C#N)C(c2ccccc2)C1(C(=O)OC)C(=O)OC (centres undefined),0,5,2,-16,-2,1,/
COc1cccc(NC(=O)N(C)C[C@H]2Oc3ncc(Br)cc3C(=O)N([C@H](C)CO)C[C@H]2C)c1,/,/,/,/,13*,/,-11
CCC(CO)Oc1cc(NCc2cccnc2)c2ncn(C(C)C)c2c1 (centres undefined),/,/,4,/,27*,/,14
CC1=C(C(=O)c2ccccc2)C(c2cccc([N+](=O)[O-])c2)NC(=S)N1 (centres undefined),-2,5,-2,-5,26*,0,1
Cc1ccc(NC(=O)CSc2nnc(-c3ccco3)c(-c3ccco3)n2)cc1,-5,33,1,7,161*,23,-12
SMILES,MEX-5 binding,MCL1 BIM primary,GLD-1 RNA inh,EBV gp42 block,E coli Lon inh,BCLXL inh,eLon confirm
CCCCOc1ccc(/C=C/C(=O)Nc2ccc([N+](=O)[O-])cc2C)cc1,-1,8,4,-2,6,7,/
Cc1ccc2c(c1)CCCO[C@]21O[C@H](CCO)C[C@H](O)[C@H]1O,/,/,/,/,-8,/,/
N#CCC(=O)N/N=C/c1ccc(OC2CSC2)cc1,-1,8,-4,-14,25*,0,-39
CCCOc1ccc(/C=C/C(=O)Nc2ccc([N+](=O)[O-])cc2)cc1,-2,3,-6,1,19*,3,-102
CCCCCC(=O)Nc1ccc(C(=O)COC(=O)c2ccccn2)cc1,1,-16,-7,/,-6,-6,/
CCN(CC)C(=S)Nc1ccc(Cl)c(Cl)c1,-2,7,-1,-7,17*,0,32*
COC(=O)N/N=C\c1cc2c(cc1Br)OCO2,0,2,-8,12,18*,-1,-6
O=C(NN1C(=O)/C(=C/C=C/c2ccccc2)SC1=S)c1ccncc1,6,-79,-47,-3,-66,-50,/
CC(=O)C1=C(O)C(=O)N(c2ccc(Br)cn2)C1c1ccc(Br)cc1 (centres undefined),1,-4,-7,-3,-7,4,/
CN(CC(=O)Nc1ccccc1Cl)C(=O)c1cccc(-n2cccc2)c1,5,1,-2,/,-4,-1,/
C=CCOC(=O)C1=C[C@H](c2coc3ccccc3c2=O)[C@@H](CCCO)[C@H](OCC)O1,-1,-14,6,-6,26*,-8,1
COc1ccc(/C=N/N2CCN(C)CC2)c(OC)c1OC,0,-4,9,-15,20*,6,-8
COc1cccc2c1C(=N)c1c(O)c3c(c(O)c1C2=O)CC(O)(C(C)=O)CC3OC1CC(N)C(O)C(C)O1 (centres undefined),/,/,/,/,39,/,/
COc1ccc(C=Nc2cccnc2N)cc1,1,45*,64*,/,+,46*,-14
CCOC(=O)c1ccc(NC(=O)C2CC(O)CN2S(=O)(=O)c2ccc(C)cc2)cc1 (centres undefined),/,/,0,/,-4,/,/
CC(NC(=O)CN(C)CC(=O)Nc1cccc(F)c1)c1ccccc1 (centres undefined),/,-1,-2,/,1,-1,/
CO/N=C\CC(=O)Nc1ccc(Cl)c(Cl)c1,-2,7,3,5,17*,3,14
Cc1ccc(Nc2ccc(N)cc2S(=O)(=O)O)cc1,-6,35,0,-4,-12,17,/
COc1ccc(S(=O)(=O)N2C3CCC2CC(NC(=O)NC2CCCCC2)C3)cc1 (centres undefined),-1,-1,3,-1,82*,2,0
Cc1ccc(C(C)C)c(OCC(=O)NNC(=O)CC2OC(=O)c3ccccc32)c1 (centres undefined),2,-6,0,/,-1,-10,/
OC(CN1CCCCC1)c1ccc2c3c(cccc13)CC2 (centres undefined),/,/,/,/,70*,/,3
COc1ccc2c(c1O)Cc1ccccc1C2=O,-7,21,9,3,34*,23,22*
